Screening data as filed in PubChem BioAssay.
Only a selection was taken, and hits are over-represented in it overall.
Artemis inh: Artemis endonuclease inhibitors, primary screen, biochemical, fluorescence intensity, FAM/BHQ-1 hairpin substrate; inhibition, % at 10 µM; Protein artemis (Homo sapiens), Q96SD1; recombinant Artemis, quenched FAM hairpin cleavage fluorescence; AID 686954, 2013; actives 0.78% (n = 30,000);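 active means at 10 µM dose, at least 30% inhibition, measured as corrected fluorescence normalized to stimulator and neutral control wells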
Target sequence (Q96SD1 whole entry, looked up): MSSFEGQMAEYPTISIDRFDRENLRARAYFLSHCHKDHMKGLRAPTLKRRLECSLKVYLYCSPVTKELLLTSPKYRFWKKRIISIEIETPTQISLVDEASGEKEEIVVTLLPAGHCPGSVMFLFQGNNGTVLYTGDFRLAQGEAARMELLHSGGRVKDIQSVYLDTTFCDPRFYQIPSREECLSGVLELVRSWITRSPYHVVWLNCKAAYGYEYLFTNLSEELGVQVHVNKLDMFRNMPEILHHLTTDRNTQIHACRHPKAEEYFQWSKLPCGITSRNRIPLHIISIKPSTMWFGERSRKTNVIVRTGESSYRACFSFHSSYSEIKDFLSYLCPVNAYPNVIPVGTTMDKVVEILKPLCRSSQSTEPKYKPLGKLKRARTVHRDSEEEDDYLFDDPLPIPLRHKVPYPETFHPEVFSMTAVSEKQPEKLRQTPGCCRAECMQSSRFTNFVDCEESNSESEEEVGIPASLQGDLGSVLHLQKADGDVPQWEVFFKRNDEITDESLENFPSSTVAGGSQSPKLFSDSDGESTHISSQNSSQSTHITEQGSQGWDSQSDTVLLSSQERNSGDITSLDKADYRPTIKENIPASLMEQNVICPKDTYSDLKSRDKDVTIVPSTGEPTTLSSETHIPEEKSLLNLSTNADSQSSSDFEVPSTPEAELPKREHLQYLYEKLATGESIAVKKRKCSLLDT
Hits are given with their value; . = inactive.

SMILES	Artemis inh
N=c1c(C(=O)NCc2ccco2)cc2c(=O)n3ccccc3nc2n1Cc1ccccc1	.
CC(=O)N(Cc1ccc(F)cc1)C1=C(NCc2ccccc2)C(=O)c2ccccc2C1=O	39
O=C(c1ccc(CN2CCOCC2)cc1)N1CCN(c2cccc(Cl)c2)CC1	.
C=CCc1c(C)nc(C)nc1N/N=C/c1ccc(N(C)C)cc1	.
COc1ccc(C(=O)N2c3ccccc3C(=O)OC2c2ccc3c(c2)OCO3)cc1 (centres undefined)	.
COc1ccc2nc(SCC(=O)/C(C#N)=C(\C)N)[nH]c2c1	.
O=C(c1ccc2c3c(cccc13)C(=O)N(O)C2=O)N1CCCCC1	47
c1coc(CNc2nc(N3CCCCC3)nc3ccccc23)c1	.
O=C(N/N=C/c1ccc(-c2ccc(S(=O)(=O)Nc3ncccn3)cc2)o1)c1cc2ccccc2cc1O	33
Cn1nc(C(=O)Nc2cccc(C(F)(F)F)c2)ccc1=O	.
O=C(O)c1ccccc1C(=O)OCc1ccccc1	.
c1ccc(N2CCN(c3nc(NCc4ccco4)c4ccccc4n3)CC2)cc1	.
COc1cc(C2C(C(C)=O)=C(O)C(=O)N2CCc2ccc(OC)c(OC)c2)ccc1O (centres undefined)	.
Cc1ccccc1-c1coc2cc(O)ccc2c1=O	.
c1ccc2c(c1)OCC(c1csc3ncnc(N4CCCC4)c13)O2 (centres undefined)	.
COC(=O)c1ccccc1NC(=S)NC(=O)c1cccc2ccccc12	.
C/C(CC(=O)Nc1ccccn1)=N\NC(=O)C(=O)Nc1cccc(Cl)c1C	.
Cc1cc(C)c2[nH]c(=O)c(CN(CC3CCCO3)C(=O)C3CCCO3)cc2c1 (centres undefined)	.
COc1cc(C(=O)Nc2ccc(S(=O)(=O)Nc3cc(C)on3)cc2)cc(OC)c1OC	.
COc1ccc(S(=O)(=O)N2CCC(C(=O)NC3CC3)CC2)cc1Cl	.
COc1ccc(C(=O)Nc2ccc(OCC(F)(F)C(F)F)c(C(F)(F)F)c2)cc1OC	.
O=C(c1ccccc1-c1ccccc1)N1CCCC1	.
O=C1c2ccncc2C(=O)N1Cc1cccc(Cl)c1	.
CCOC(=O)C1=C(O)/C(=C/c2ccc(-c3ccccc3C(=O)O)o2)SC1=Nc1ccc(OC)cc1	30
Cc1cc(C)c(OCC(=O)Nc2nnn(C)n2)c(Br)c1	.
SMILES	Artemis inh
CCCc1cc(=O)[nH]c(SCC(=O)Nc2cc3c(cc2C(C)=O)OCO3)n1	.
Cc1cc(C(=O)N/N=C/c2cc(Br)ccc2OC(=O)c2ccccc2)n[nH]1	.
CC(=O)N(/N=C1\Sc2ccccc2C1=O)c1ccc(C)cc1C	.
O=C(NNC(=O)c1cc(O)c(O)c(O)c1)NC1CCCCC1	31.5
COc1ccc(OCCSc2n[nH]c(N)n2)cc1	.
COc1ccc(/C=N/NC(=O)c2nn(-c3ccc(C)c(C)c3)c(=O)c3ccccc23)cc1	.
CCSC1=N/C(=C\c2ccc(-c3ccccc3[N+](=O)[O-])o2)C(=O)S1	34
C=CCn1c(N)c(C(=O)OCCC)c2nc3ccccc3nc21	40
O=C(NC1CCCCCCC1)NC1CCCCC1	.
CC(=O)Nc1ccc(Oc2ncccn2)cc1	.
COCc1cc(=O)n2[nH]c(-c3ccsc3-n3c(C)ccc3C)cc2n1	.
O=C(O)c1cc(-c2ccco2)nc2ccc(Br)cc12	42
S=c1[nH]nc(-c2ccccc2)o1	.
c1ccc(-c2ccc(C3=Nn4c(Cn5nnc6ccccc65)nnc4SC3)cc2)cc1	33
CCOC(=O)Cn1c(C)cc(=O)c2ccccc21	.
O=C(NC1(C(F)(F)F)N=C2SCCN2C1=O)C1CCCCC1 (centres undefined)	.
COc1ccccc1NC(=O)c1[nH]c(C)c(C(C)=O)c1C	.
O=C(NCc1ccco1)Nc1ccc2nsnc2c1	.
CC(C)Oc1ccc(C(=O)NC2CCS(=O)(=O)C2)cc1 (centres undefined)	.
O=C(NC(C(=O)N/N=C/c1c2ccccc2cc2ccccc12)c1n[nH]c(=O)c2ccccc12)c1ccccc1 (centres undefined)	44
COC(=O)c1ccc(NC(=O)c2cn(-c3ccccc3)nc2-c2ccncc2)cc1	.
Cc1ccc(CCNC(=O)C2CCC(=O)N2Cc2cccnc2)cc1 (centres undefined)	.
O=C(NCC1CCCO1)c1cc(-c2ccco2)nc2ccccc12 (centres undefined)	.
CCOC(=O)C(C)n1cnc2c(cnn2-c2ccc(Cl)cc2)c1=O (centres undefined)	.
COc1cc(/C=N/NC(=O)c2cnn3c(C)cc(-c4ccccc4)nc23)ccc1O	.
SMILES	Artemis inh
O=C(NC1CCSC1=O)c1ccc(Oc2ccc(F)cc2)nc1 (centres undefined)	.
Cn1c(NCc2ccccc2)cc(=O)n(C)c1=O	.
Cc1cc(C=O)c(C)n1-c1cc(C(F)(F)F)ccc1N1CCOCC1	.
O=C1c2ccccc2C(=O)N1OCc1cccc(Cl)c1	55
CC(=O)OCCCCON1C(=O)c2ccccc2C1=O	.
CC(=O)N(/N=C1\Sc2ccccc2C1=O)c1ccccc1C	32
Cc1ccc(-c2cc(C(F)F)n3ncc(C(=O)Nc4c(C)nn(Cc5c(Cl)cccc5Cl)c4C)c3n2)cc1	32.5
Cc1cc(NC(=O)COC(=O)CCCOc2ccc(Cl)cc2C)no1	.
O=C(C1CC1)N(CCN(Cc1ccccc1)C(=O)C1CC1)Cc1ccccc1	.
O=[N+]([O-])c1ccc(N2CCN(S(=O)(=O)c3ccccc3)CC2)cc1NCCN1CCOCC1	.
C/C(CC(=O)Nc1ccccn1)=N\NC(=O)C(=O)Nc1cccc(C)c1	.
c1ccc(-c2nc(NCc3ccco3)c3ccccc3n2)nc1	64
Nc1nc(CSCCO)nc(Nc2ccccc2)n1	.
NC(=O)c1cc2cc(Br)ccc2oc1=NCc1ccccc1	.
O=C(c1ccco1)N1CCN(C(=O)c2cc(-c3ccncc3)nc3ccc(Br)cc23)CC1	.
Cc1cc(O)cc(=O)n1Cc1ccco1	.
Cc1cc(NS(=O)(=O)c2ccc(NC(=O)CCc3ccccc3)cc2)no1	.
O=C(Nc1ccccc1)c1cnc[nH]1	.
C(=N\N1CCN(C2c3ccccc3-c3ccccc32)CC1)/c1ccccn1	32.3
COc1ccc(N(CC(=O)NC2CCCCC2)C(=O)CCCC(=O)Nc2ccccn2)c(OC)c1	.
Cc1ccc(S(=O)(=O)N2CCN(C(=O)CSc3nnnn3C)C2)cc1	.
Cc1nn(Cc2ccccc2Cl)c(C)c1C(=O)Nc1nnc(C2CC2)s1	.
COC(=O)C(C)Sc1nc2c(c(=O)[nH]c(=O)n2C)n1CCC(C)C (centres undefined)	.
CCOCCc1nnc(NC(=O)c2cccc(F)c2)s1	.
COc1ccc(C(=O)c2c(C(F)(F)F)oc3c2C(=O)c2ccccc2C3=O)cc1OC	36
SMILES	Artemis inh
Nc1[nH]n2c(=O)c3c(nc2c1N=Nc1ccc(Cl)cc1)CCCC3	30
O=C(Nc1nc2nc(-c3ccccc3)cc(=O)n2[nH]1)c1ccccc1	.
Cc1ccc(OCC(=O)c2ccc3c(c2)CCCC3)cc1C	.
O=C(CN1CCCC1)N/N=C/c1ccc(-c2cccc(Cl)c2)o1	.
CCc1ccc(/C=C/C(=O)c2c(C)cc(C)[nH]c2=O)cc1	.
CCNC(=O)CSc1ncnc2sccc12	.
O=C(NCc1ccco1)c1ccc2snnc2c1	.
